Compound activity from PubChem BioAssay.
D1 agonist – Allosteric Agonists of the Human D1 Dopamine Receptor: qHTS | activation, % at 2 µM | D(1A) dopamine receptor (Homo sapiens), P21728 | AID 504660, 2011 | HEK293 T-REx D1 cells, calcium flux, agonist mode | 360,000 compounds, 1% hits; note: 0% is about no effect
Target sequence (P21728 whole entry, looked up): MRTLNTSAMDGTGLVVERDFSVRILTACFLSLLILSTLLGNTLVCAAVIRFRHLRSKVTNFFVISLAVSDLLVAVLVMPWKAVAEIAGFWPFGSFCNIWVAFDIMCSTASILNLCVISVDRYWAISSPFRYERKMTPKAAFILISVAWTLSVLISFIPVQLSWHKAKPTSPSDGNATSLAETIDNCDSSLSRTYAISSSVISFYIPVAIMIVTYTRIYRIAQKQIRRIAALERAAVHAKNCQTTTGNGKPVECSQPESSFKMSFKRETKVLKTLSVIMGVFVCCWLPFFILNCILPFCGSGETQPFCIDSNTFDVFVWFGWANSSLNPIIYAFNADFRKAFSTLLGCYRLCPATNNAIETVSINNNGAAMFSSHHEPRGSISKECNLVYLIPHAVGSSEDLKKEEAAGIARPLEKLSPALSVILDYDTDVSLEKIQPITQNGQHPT
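Agonism was scored from calcium flux recorded over 180 s (1 read/s) after pintool compound addition, following a 10-cycle baseline. Cells were inducible force-coupled HEK293 TREx D1, plated overnight at 30 C and loaded with no-wash calcium dye.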
TRHR PAM – qHTS for Small Molecule Agonists and Allosteric Enhancers of Human TRH Receptor: Primary Screen for Enhancers | enhancement, % at 2 µM | TRHR cells, fluo-8 calcium fluorescence, EC20 TRH enhancement | 360,000 compounds, 0.66% hits | AID 493056, 2011; in the data active = enhancement above about 30%; note: 0% is about no effect
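TRHR-expressing cells loaded with fluo-8 calcium dye were read kinetically (ex 480/em 530) during compound addition, then stimulated with an EC20 of TRH (10 nM final). Enhancement of the Gq-mediated intracellular calcium response was scored.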
D1 antag – Antagonist of Human D 1 Dopamine Receptor: qHTS; D(1A) dopamine receptor (Homo sapiens), P21728; HEK293 TREx D1 cells, calcium flux, dopamine EC80; active compounds read low; activity change, negative = inhibition, % at 10 µM; 360,000 compounds, 3.2% hits; in the data active = activity change below about -30%; note: % is set by controls: 0 for no effect and ±100 for the full control effect
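Calcium flux readout: force-coupled, inducible Hek293 Trex D1 line, cells induced overnight at 30 C with tetracycline, dye-loaded 30–90 min at RT. Antagonism scored against EC80 dopamine challenge given 180 s after compound.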
D1 potentiator – Potentiators of Human D1 Dopamine Receptor: qHTS; HEK293 TREx D1 cells, calcium flux, dopamine EC20 potentiation; potentiation, % at 10 µM; 360,000 compounds, 0.036% hits; AID 504651, 2011; in the data active = potentiation above about 30%; note: 0% is about no effect
TRHR agonist – qHTS for Small Molecule Agonists and Allosteric Enhancers of Human TRH Receptor: Primary Screen for Agonists; Thyrotropin-releasing hormone receptor (Homo sapiens), P34981; TRHR cells, calcium flux fluo-8, FDSS agonist mode; activation, % at 2 µM; 360,000 compounds, 0.18% hits; note: 0% is about no effect
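TRHR-expressing cells loaded with fluo-8 calcium dye; 23 nL library compound pin-transferred, kinetic FDSS fluorescence (Ex 480/Em 530) recorded about 180 s for agonist-induced calcium release, before a 10 nM TRH EC20 addition for potentiator mode.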
* = called active by the depositor; / = not tested or not shown; ! = not confirmed by another sample. The list is not random: actives were taken first. Their share in the collection is about 4.7%. Cut-off read from the data, not from the text of the source, unless noted: active = activation above about 30%; inactive = the rest.

SMILES	D1 agonist	TRHR PAM	D1 antag	D1 potentiator	TRHR agonist
CCN(c1ccccc1)S(=O)(=O)c1ccc(OCc2c(C)noc2C)cc1	16	-1	-32*	-7	1
Cc1cc(C)c(S(=O)(=O)c2cccc(Cl)c2)c(Cl)n1	3	1	-2	-2	0
Cc1cccc(NC(=O)C2CCC(CNS(=O)(=O)c3csc(C(N)=O)c3)CC2)c1C (configuration not stated)	1	1	12	3	0
COC(=O)c1cc(OC)c(OC)cc1NC(=S)NC(=O)c1ccco1	0	-4	-38*	-4	1
Cc1csc(NC(=O)CSc2nccn2C)n1	4	-2	1	2	1
COC(=O)Cc1ccc(NC(=S)N2CCN(C)CC2)cc1	2	-4	1	0	1
Cc1ccc(S(=O)(=O)N(CC(=O)N2CCOCC2)c2ccccc2F)cc1	-4	-10	-2	-4	0
CCOC(=O)c1ccc(COc2ccc(C(C)C)cc2)o1	7	3	8	-4	1
Cc1ccc(S(=O)(=O)c2nnn3c2nc(N2CCC(C(N)=O)CC2)c2cc(Cl)ccc23)cc1C	2	-4	-33*	-6	0
Cc1ccc(NC(=O)Cn2c(=O)n(CCCCC(=O)NCCc3ccc(Cl)cc3)c(=O)c3ccccc32)cc1	-1	17	-46*	2	0
CCCOc1ccc(C(=O)Nc2ccc(NC(=O)c3ccccc3)c(C)c2)cc1	-1	-3	-25	-3	-1
CC(C)(C)c1nnc2sc(SCC(=O)NCc3ccco3)nn2c1=O	5	-1	-32*	/	0
CCn1cc(CN2CCCC(C(=O)Nc3cccc(-n4cccn4)c3)C2)c(C)n1 (configuration not stated)	1	8	-8	1	1
CC(C)CCOc1ccc(NC(=O)C2OC3OC(C)(C)OC3C3OC(C)(C)OC23)cc1 (configuration not stated)	-1	1	-43*	4	0
O=C(Cn1c(=O)oc2cc(S(=O)(=O)N3CCCCC3)ccc21)NCc1ccc(F)cc1	41*	5	-37*	-4	0
Cc1ccc(OCC(=O)NNC(=S)NC(=O)C2CC2)c(C)c1	9	10	12	5	1
COc1ccc(N2CC(NC(=O)CCCc3ccccc3)CC2=O)cc1 (configuration not stated)	-1	-2	/	2	0
COc1ccccc1COC(=O)c1ccc(S(=O)(=O)N2CCOCC2)cc1	4	1	28	-6	-2
COc1ccc(Nc2cc(C(=O)NCCCN(C)C3CCCCC3)c3ccccc3n2)c(OC)c1	34*	0	-14	-2	3
CCN(Cc1ccccc1)C(=O)COC(=O)c1cc(S(=O)(=O)Nc2c(C)n(C)n(-c3ccccc3)c2=O)ccc1C	2	9	-2	-7	-1
CN(C)/C=C/C(=O)c1ccc(Cl)cc1	8	6	-86*	-2	-1
O=C(/C=C/c1ccc(N2CCC(c3ccccc3)=N2)cc1)c1ccccc1	138*	-3	-28	-12	57*
N#Cc1c(NC(=S)NC(=O)c2ccccc2)sc2c1CCN(CCc1ccccc1)C2	48*	4	-5	-4	11
O=C(N/N=C/c1cccs1)C(=O)Nc1cccc(Cl)c1	14	13	-66*	-4	1
CCc1cccc(NC(=O)C(c2ccccc2)N2Cc3ccccc3C2=O)c1 (configuration not stated)	3	4	1	5	1
SMILES	D1 agonist	TRHR PAM	D1 antag	D1 potentiator	TRHR agonist
O=S(=O)(c1ccccc1Oc1ccc(Cl)cc1Cl)N1CCCCC1	5	-4	-47*	-1	-1
COc1ccccc1N1CCN(S(=O)(=O)c2ccc3c(c2)n(C)c(=O)n3C)CC1	2	-4	-47*	-4	-2
Cc1onc(-c2c(F)cccc2Cl)c1C(=O)NCc1ccccn1	3	0	-39*	4	0
CCC(=O)Nc1ccccc1-c1nc2ccccc2n(C(C)C(=O)Nc2ccc(OC)cc2)c1=O (configuration not stated)	6	-1	-31*	-4	1
Cc1ccc(S(=O)(=O)N2CCN(C(=O)CSc3nnc(-c4ccco4)o3)CC2)cc1	0	6	-40*	-8	-1
CCCCOc1ccc(CONS(=O)(=O)c2ccc(NC(C)=O)cc2)cc1Cl	136*	2	-11	-6	2
CCOc1ccccc1NC(=O)COC(=O)CNS(=O)(=O)c1ccc(C)cc1	-1	2	-16	-2	1
O=C(COC(=O)c1cc[n+]([O-])cc1)Nc1ccc(SC(F)F)cc1	2	2	-34*	-3	1
CCN(CC)C(=S)SCC(=O)Nc1ncc2c(n1)CCCC2=O	0	-3	-33*	0	-1
CCOc1ccc(NS(=O)(=O)c2ccc(C(=O)NCC(c3ccco3)N(C)C)cc2)cc1 (configuration not stated)	70*	-1	-13	4	7
O=C(O)C(Cc1ccccc1)n1cccc1 (configuration not stated)	3	-1	-42*	1	0
O=C(COc1ccc2ccccc2c1Br)Nc1cccnc1	12	-8	-42*	-10	-1
O=C(CN1C(=O)NC2(CCCC2)C1=O)Nc1cc(Cl)ccc1N1CCCCC1	42*	-1	2	0	1
Cc1ccc(N2C(=O)C(CC(=O)Nc3ccc(F)cc3)N(CCC3=CCCCC3)C2=O)cc1 (configuration not stated)	1	3	-2	0	1
CCS(=O)(=O)N1CCC(C(=O)NCC2CCCO2)CC1 (configuration not stated)	2	1	-36*	0	1
CCN(c1ccccc1)S(=O)(=O)c1cc(C(=O)Nc2ccc(Br)cc2)ccc1F	7	-8	-37*!	-3	1
CSc1ncc(Cl)c(C(=O)N(Cc2ccccc2Cl)C2CCS(=O)(=O)C2)n1 (configuration not stated)	1	-8	-11	-2	0
Cc1nc(=O)c(-c2ccccc2)c(C)n1CCCO	3	6	-4	-2	-1
COC(=O)[C@H]1CCCN1C(=O)Nc1cccc(Oc2c(F)c(F)c(F)c(F)c2F)c1	4	-4	-31*	-2	0
COC(=O)C(CCSC)NC(=O)c1cc2c(n(-c3ccc(Cl)cc3)c1=O)CCCC2=O (configuration not stated)	1	7	8	-3	0
Cc1cccc(-c2c3c(=O)n(C)c(=O)n(C)c3c3c(C)nc4ccccc4n23)c1	5	27	-3	-4	0
CC(C)CCC1(CCNC(C)c2cccs2)CCOC(C)(C)C1 (configuration not stated)	3	4	-36*	-1	0
